From PubChem BioAssay (Tox21)
Inconclusive results are not listed. Where a call stands in place of a potency, no number is given. The source made the active and inactive calls. Unless noted, calls come from the whole dose curve.

What was measured:
[1] = Caspase-3/7 induction in CHO-K1 cells by small molecules, qHTS cell viability counter screen (AID 1346979; active = well fitted curve in the direction sought with a large enough effect in the repeat runs; an effect the other way counts as inactive or inconclusive; note: potency is the fitted concentration of half-maximal effect; nearly all actives have a fitted effect of over 35% in size)
Outline: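 Following a 5hr settling period, CHO-K1 cells at 1,500 per well received DMSO-dissolved compounds. Cell viability was quantified 16hr later by CellTiter-Fluor fluorescence, measured after 1hr with reagent at 37C.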

[2] = Caspase-3/7 induction in CHO-K1 cells by small molecules, qHTS assay (AID 1346980; active = well fitted curve in the direction sought with a large enough effect in the repeat runs; an effect the other way counts as inactive or inconclusive; note: nearly all actives have a fitted effect of over 15% in size)
Outline: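 Wild-type CHO-K1 cells exposed to compounds for 17hr at 37 C, 5% CO2. Caspase-3/7 activity then measured by Caspase-Glo 3/7 luminescence after 30min at room temperature.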

[3] = target: Nuclear receptor subfamily 1 group I member 2 (Homo sapiens) (UniProt O75469); assay: Human pregnane X receptor (PXR) small molecule agonists, qHTS assay (AID 1346982; active = well fitted curve in the direction sought with a large enough effect in the repeat runs; an effect the other way counts as inactive or inconclusive; note: potency is the fitted concentration of half-maximal effect; nearly all actives have a fitted effect of over 35% in size)
Sequence of Nuclear receptor subfamily 1 group I member 2 (Homo sapiens) (O75469 whole entry, looked up): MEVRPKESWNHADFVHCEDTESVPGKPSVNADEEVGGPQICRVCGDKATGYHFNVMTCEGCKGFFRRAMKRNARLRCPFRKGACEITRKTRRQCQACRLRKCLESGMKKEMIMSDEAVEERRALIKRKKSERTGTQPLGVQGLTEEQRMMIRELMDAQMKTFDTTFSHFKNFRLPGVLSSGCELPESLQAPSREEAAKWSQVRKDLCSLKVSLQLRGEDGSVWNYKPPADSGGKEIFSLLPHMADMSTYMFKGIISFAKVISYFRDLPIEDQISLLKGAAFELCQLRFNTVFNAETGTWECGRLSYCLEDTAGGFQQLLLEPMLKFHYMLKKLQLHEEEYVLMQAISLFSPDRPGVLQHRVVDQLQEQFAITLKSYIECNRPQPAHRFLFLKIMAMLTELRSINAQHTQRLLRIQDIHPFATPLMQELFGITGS
Outline: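 Stable HepG2 line reporting PXR-mediated CYP3A4 expression via luciferase. Treatment: 24 hr with compounds in DMSO at 37 C. Detection: ONE-Glo luminescence.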

[4] = target: Acetylcholinesterase (Homo sapiens) (UniProt P22303); assay: Acetylcholinesterase (AChE) small molecule antagonists: colormetric cell-based qHTS assay (AID 1347395); note: nearly all actives have a fitted effect of over 30% in size
Sequence of Acetylcholinesterase (Homo sapiens) (P22303 whole entry, looked up): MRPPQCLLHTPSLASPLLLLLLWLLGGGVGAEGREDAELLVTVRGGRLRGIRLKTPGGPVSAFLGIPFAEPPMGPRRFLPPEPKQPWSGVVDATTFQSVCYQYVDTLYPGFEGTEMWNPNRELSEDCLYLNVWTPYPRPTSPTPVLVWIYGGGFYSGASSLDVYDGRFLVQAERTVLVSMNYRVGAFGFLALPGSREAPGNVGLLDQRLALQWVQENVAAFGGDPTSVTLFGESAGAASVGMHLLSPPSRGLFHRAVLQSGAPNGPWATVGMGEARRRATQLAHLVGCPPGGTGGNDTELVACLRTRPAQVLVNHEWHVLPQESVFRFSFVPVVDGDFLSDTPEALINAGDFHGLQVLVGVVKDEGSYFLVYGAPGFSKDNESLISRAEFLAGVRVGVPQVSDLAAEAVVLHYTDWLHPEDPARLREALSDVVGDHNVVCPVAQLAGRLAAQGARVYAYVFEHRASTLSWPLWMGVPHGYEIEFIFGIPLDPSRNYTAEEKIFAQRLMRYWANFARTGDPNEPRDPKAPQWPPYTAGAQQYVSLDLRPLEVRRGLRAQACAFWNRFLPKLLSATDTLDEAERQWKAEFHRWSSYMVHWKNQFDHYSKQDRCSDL
Outline: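 After overnight attachment at 37 C, SH-SY5Y cells get 30 min compound exposure; detection cocktail (acetylthiocholine, DTNB) then incubates 90 min at 37 C, and absorbance reflects AChE-generated thiocholine.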

[5] = target: Acetylcholinesterase (Homo sapiens) (UniProt P22303); assay: Acetylcholinesterase (AChE) small molecule antagonists: enzyme-based qHTS assay (AID 1347397); conditions: Potency: AChE enzyme activity inhibition; note: nearly all actives have a fitted effect of over 55% in size
Outline: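 In this quantitative HTS, compounds from the Tox21 10K collection were preincubated 30 min at ambient temperature with recombinant human AChE dispensed at 50 mU/mL. Hydrolysis of acetylthiocholine was then followed for 10 min by DTNB colour development.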

[6] = target: Acetylcholinesterase (Homo sapiens) (UniProt P22303); assay: Acetylcholinesterase (AChE) small molecule antagonists: fluorescence cell-based qHTS assay (AID 1347398); conditions: Potency: AChE activity; note: nearly all actives have a fitted effect of over 50% in size
Outline: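 Cells (SH-SY5Y) attached overnight, were dosed with compound or DMSO vehicle for 30 min at 37 C, and then incubated 40 min at room temperature with acetylthiocholine and Thiolite Green; green fluorescence indexed AChE activity.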

[7] = Caspase-3/7 induction in HepG2 cells by small molecules, qHTS cell viability counter screen (AID 1346981; active = well fitted curve in the direction sought with a large enough effect in the repeat runs; an effect the other way counts as inactive or inconclusive; note: series mostly up to about 92 µM; nearly all actives have a fitted effect of over 30% in size)
Outline: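 Treatment of HepG2 cells with DMSO-delivered compounds ran 16 hr at 37 C following a 5-hr pre-incubation of 2,000 cells/well. CellTiter-Fluor fluorescence, read after 1 hr, served as the viability measure in a qHTS format.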

For `Nc1ccc(Cc2ccc(N)c(Cl)c2)cc1Cl`, the Potency [1] was 59.1 µM (active), the Potency [2] was “inactive” and the Potency [3] was 52.7 µM (active). The Potency [4] was “inactive”, the Potency [5] was “inactive” and the Potency [6] was “inactive”.

With `CCCOCC(=Nc1ccc(Cl)cc1C(F)(F)F)n1ccnc1` the Potency [1] was 48.5 µM (active), the Potency [2] was “inactive” and the Potency [4] was “inactive”. The Potency [5] was “inactive” and the Potency [6] was “inactive”.

For `CC(C)[C@H](C(=O)OC(C#N)c1cccc(Oc2ccccc2)c1)c1ccc(OC(F)F)cc1` (stereo partly specified), the Potency [2] was “inactive”, the Potency [7] was “inactive” and the Potency [4] was “inactive”. For the same compound, the Potency [5] was “inactive” and the Potency [6] was “inactive”.
